Experimental findings from PubChem BioAssay (NCI) are described below.

Structures are written as SMILES. This is part of a sample that, as a whole, favours compounds with a hit. Of some 83,000 tested, about 20% had one in any assay.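 Assay: single dose, 48 h. Readout: percent growth (0 = no net growth; negative = cell death). Active: <10.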 Values without a mark were called inactive. The source made the active and inactive calls.

Some test systems named below: BT-549 breast; SW-620 colon; MCF7 breast; HCT-116 colon; HCC-2998 colon; KM12 colon; MDA-MB-435 melanoma.
Common to all, as to test: NCI-60 one-dose screen, 48 h (100 = growth as untreated, 0 = no growth, -100 = all killed)
Conditions in all cases: 10 µM unless noted

As for `CC(C)[N+](C)(C)CC(O)COc1cccc2ccccc12` (stereo not drawn), the growth is 112% in the test with BT-549 breast; 99.7% with SW-620 colon; 102% in the test on MCF7 breast; 113% with HCT-116 colon; 101% in the test on HCC-2998 colon; 96.1% in the test on KM12 colon.

On to `CCOC(=O)/C(C#N)=C(\C)CCc1ccccc1`, for which the growth with MDA-MB-435 melanoma was 110%; in the test with SW-620 colon, 103%; in the test with MCF7 breast, 91.9%; with HCT-116 colon it was 87.7%; in the test on HCC-2998 colon it was -6.07% (active); in the test on KM12 colon, 113%.

`Cn1cc(-c2nnc(-c3cn(C)c4ncc(Br)cc34)o2)c2ccccc21`: the growth was 95.2% with BT-549 breast; 27.4% in the test with MDA-MB-435 melanoma; 83.6% in the test on SW-620 colon; 44.7% in the test on MCF7 breast; 98% in the test with HCT-116 colon; 95.9% with HCC-2998 colon. Moreover, the growth in the test on KM12 colon is 56.3%.

`O=C1/C(=C\c2cn(CC(O)CN3CCCCC3)c3ccccc23)c2ccccc2N1c1c(Cl)cccc1Cl` (stereo not drawn): the growth with BT-549 breast was -86.1% (active); with SW-620 colon, -91.8% (active); with MCF7 breast, -77.5% (active); in the test with HCT-116 colon, -78.6% (active); in the test with HCC-2998 colon, -82.4% (active); in the test on KM12 colon it was -95.3% (active).

As to `Cc1cc(C)nc(SCC(=O)Nc2cccc(N=Cc3ccccc3O)c2)n1`, the growth in the test on BT-549 breast was 92.9%; in the test on MDA-MB-435 melanoma, 99.2%; in the test on SW-620 colon, 99.1%; with MCF7 breast, 94.3%; in the test with HCT-116 colon it was 97.3%; in the test with HCC-2998 colon, 121%. The growth in the test on KM12 colon was 107%.

For `Nc1cc(NN=C(c2ccc(O)cc2)c2ccc(O)cc2)c([N+](=O)[O-])cc1[N+](=O)[O-]`, the growth is 102% in the test with BT-549 breast; 96.5% with MDA-MB-435 melanoma; 101% with SW-620 colon; -60.5% (active) in the test with MCF7 breast; -61.8% (active) in the test on HCT-116 colon; -97.6% (active) with HCC-2998 colon. Moreover, the growth in the test with KM12 colon is 71.5%.

On to `O=C(CSc1nc2ccc([N+](=O)[O-])cc2[nH]1)Nc1ccc(F)c(Cl)c1`, for which the growth is -0.0932% (active) with BT-549 breast; 15.5% in the test with MDA-MB-435 melanoma; 26.4% with SW-620 colon; 9.25% (active) with MCF7 breast; 7.89% (active) in the test on HCT-116 colon; 32.9% in the test on HCC-2998 colon. Further, the growth in the test on KM12 colon was 19.9%.

With `C=CCCCCCCCCC(=O)OC(C)C`, the growth is 108% in the test with BT-549 breast; 111% in the test with MDA-MB-435 melanoma; 96.5% in the test on SW-620 colon; 98.2% in the test on MCF7 breast; 97.7% in the test on HCT-116 colon; 112% in the test on HCC-2998 colon. In addition, in the test with KM12 colon, the growth was 95.3%.

With `C#C[C@]1(O)CC[C@H]2[C@@H]3CC=C4c5nc(N)sc5CC[C@]4(C)[C@H]3CC[C@@]21C`, the growth in the test on BT-549 breast was 0.196% (active); in the test on MDA-MB-435 melanoma, 15.5%; in the test with SW-620 colon, 74.6%; in the test on MCF7 breast it was 75.2%; in the test on HCT-116 colon it was 33.8%; in the test on HCC-2998 colon, 80.8%. In addition, in the test with KM12 colon, the growth is 44.7%.

In the case of `CC(C)c1ccc(C(=O)Nc2sc3c(c2C#N)CCC(=O)C3)cc1`, the growth in the test with BT-549 breast is -9.76% (active); with MDA-MB-435 melanoma, -14.4% (active); with SW-620 colon, -19.1% (active); in the test with MCF7 breast, 4.86% (active); in the test with HCT-116 colon, -2.81% (active); in the test on HCC-2998 colon, 20.7%. In addition, the growth in the test with KM12 colon was 5.49% (active).

Consider `CC1(C)CC[C@]2(C(N)=O)CC[C@]3(C)C(=CC[C@@H]4[C@@]5(C)C/C(=C/c6cccnc6)C(=O)C(C)(C)[C@@H]5CC[C@]43C)[C@@H]2C1`, for which the growth in the test on BT-549 breast is -47.9% [100 µM] (active); in the test with MDA-MB-435 melanoma it was -34.6% [100 µM] (active); in the test on SW-620 colon it was -32.4% [100 µM] (active); with MCF7 breast, -9.32% [100 µM] (active); with HCT-116 colon, -48.2% [100 µM] (active); with KM12 colon, -37.2% [100 µM] (active).

As for `CC(C)CSc1ncnc2nc[nH]c12`, the growth with BT-549 breast is 104%; in the test with MDA-MB-435 melanoma, 104%; in the test with SW-620 colon it was 104%; in the test on MCF7 breast, 97.1%; in the test with HCT-116 colon it was 109%; in the test on HCC-2998 colon, 101%. The growth with KM12 colon is 106%.

With `COc1ccc(C(=O)c2nccc3cc(OC)c(OC)cc23)cc1OC`, the growth in the test with SW-620 colon was 96%; with MCF7 breast, 93.2%; in the test on HCT-116 colon it was 92.9%; in the test on KM12 colon it was 104%.

Turning to `[2H]C1([2H])CCN(C(=O)C2CC2)c2cc(NS(=O)(=O)c3ccc(-c4cccc(C(N)=O)c4)cc3)ccc21`, the growth in the test with BT-549 breast was 79%; in the test on MDA-MB-435 melanoma, -11.2% (active); with SW-620 colon, 31%; in the test with MCF7 breast, 21.4%; in the test on HCT-116 colon, 81.5%; with HCC-2998 colon, 60.1%. Moreover, the growth in the test on KM12 colon was 19.8%.

For the compound `C=C(C)[C@@H]1CC[C@]2(C(=O)NCCCN)CC[C@]3(C)[C@H](CC[C@@H]4[C@@]5(C)CC[C@H](O)C(C)(C)[C@@H]5CC[C@]43C)[C@@H]12`, the growth in the test on BT-549 breast was -2.14% [100 µM] (active); in the test on MDA-MB-435 melanoma it was -32.4% [100 µM] (active); in the test with SW-620 colon, -36.2% [100 µM] (active); in the test on MCF7 breast it was -8.46% [100 µM] (active); in the test on HCT-116 colon, 1.97% [100 µM] (active); with HCC-2998 colon, -23.4% [100 µM] (active). Besides, the growth in the test on KM12 colon is -25.3% [100 µM] (active).
